Measurements published in ChEMBL document CHEMBL1201862, “PubChem BioAssay data set” (2004).
The campaign covered roughly 57,000 sequences. About 4,900 (8.6%) were called active. Cut-off read from the data, not from the text of the source: active = GI50 up to about 1.1 µM and inactive = higher. For the sample, actives were picked, then their nearest neighbours and some sequences at random. Potency and affinity values are given separately.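 Dose response: 5 concentrations. Exposure: 48 h. Format: 96-well plates. Endpoint: linear interpolation; highest concentration if not reached. Abbreviation: GI50, concentration required for 50% inhibition of growth.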

test system: MOLT-4; experiment: NCI tumour cell line growth inhibition, 48 h

| Substance | GI50 |
| --- | --- |
| [Bis(aminomethyl)ethylmethylsilane]tetrachloroplatinum(IV), CHEMBL2146192 | 531 nM |
| cis-Bis[[(trimethylsilyl)methyl]amino]tetrachloroplatinum(IV), CHEMBL2146191 | 2000 nM |
| [Bis(aminomethyl)tetramethylenesilane]tetrachloropaltinum(IV), CHEMBL2146189 | 824 nM |
| [Bis(aminomethyl)dimethylsilane]tetrachloroplatinum(IV), CHEMBL2146190 | 1680 nM |
| CISPLATIN, CHEMBL11359 | 1430 nM |
| [Bis(aminomethyl)diethylsilane]tetrachloroplatinum(IV), CHEMBL2146203 | 561 nM |
| mu-(1,7-nanodiamine-N,N')bis-(cis-aminedichloroplatimum (II)), CHEMBL2146215 | 592 nM |
| [Bis(aminomethyl)dimethylsilane]dichloroplatinum (II), CHEMBL2146201 | 5000 nM |
| [Bis(aminomethyl)tetramethylenesilane]dichloropaltinum(II), CHEMBL2146205 | 2090 nM |
| [Bis(aminomethyl)pentamethylenesilane]dichloropaltinum(II), CHEMBL2146202 | 325 nM |
| [Bis(aminomethyl)pentamethylenesilane]tetrachloropaltinum(IV), CHEMBL2146204 | 505 nM |
